The text below walks through data of PubChem BioAssay.

Molecules are shown by their SMILES.

Assay [1] relates to Human papillomavirus type 1a protein E7 (residues 44-93). Description: HPV1a E7 fragment binders on microarrays, primary screen, biochemical, small-molecule microarray, residues 44-93, 635 nm fluorescence (AID 1108).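 Note: E7 fragment applied at 1 µg/mL in TBST for 1 h at 4 C; score combines spot fluorescence with its signal to noise ratio.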 To be noted: small-molecule microarray binding, fluorescence 635 nm; higher = more signal.
Assay [2] can be described thus: modulators of HCV replicon luciferase signal, primary screen, HCV replication inhibitor project, Huh7 cells, luciferase reporter (AID 1109).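 Note: huh7 hepatoma cells harbouring a luciferase neomycin HCV replicon reporter; luciferase luminescence as measure of HCV replicon replication; test concentration not given here.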 To be noted: 48 h, higher = more signal.
The target of assay [3] is Left-right determination factor 2 (Homo sapiens) (UniProt O00292). Description: LEFTY2 binders on small-molecule microarrays, primary screen, biochemical, small-molecule microarray, 635 nm fluorescence scan (AID 1110). Particulars: LEFTY2 binding, higher = more signal.
Sequence of Left-right determination factor 2 (Homo sapiens) (O00292 whole entry, looked up): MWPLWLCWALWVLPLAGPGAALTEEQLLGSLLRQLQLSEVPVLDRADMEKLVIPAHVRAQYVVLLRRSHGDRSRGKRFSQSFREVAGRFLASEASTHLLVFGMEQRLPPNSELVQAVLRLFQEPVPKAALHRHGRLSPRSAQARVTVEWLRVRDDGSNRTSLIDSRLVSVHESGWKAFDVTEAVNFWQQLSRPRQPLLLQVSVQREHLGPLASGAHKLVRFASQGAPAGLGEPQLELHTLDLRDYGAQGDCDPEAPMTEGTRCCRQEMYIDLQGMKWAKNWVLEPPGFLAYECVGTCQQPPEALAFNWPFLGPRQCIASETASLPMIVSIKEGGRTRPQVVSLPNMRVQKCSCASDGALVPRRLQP
The target of assay [4] is Calmodulin-1 (Homo sapiens) (UniProt P0DP23). Description: CALM1 binders on microarrays, EGTA buffer, profiling panel, biochemical, small-molecule microarray, Cy5-labelled CALM1 (AID 1111).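 Note: labelled calmodulin applied in Tris saline Tween buffer holding calcium plus EGTA and DTT.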 To be noted: Cy5-CALM1 binding fluorescence, higher = more signal.
Assay [5] has the same target. Description: calcium-bound CALM1 binders on microarrays, profiling panel, artefact control for SMM control-protein annotation, biochemical, small-molecule microarray, Cy5-labelled CALM1, plus calcium (AID 1112).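 Note: score merges spot fluorescence with signal to noise from triplicate slides.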 To be noted: Cy5-CALM1 binding fluorescence, higher = more signal.
Assay [6] can be described thus: small-molecule microarray binders of probe aWnt5a, primary screen, biochemical, biotinylated probe, 635/667 nm fluorescence (AID 1113).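 Note: score merges 667 nm fluorescence intensity with signal-to-noise per printed feature.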 Particulars: higher = more signal.
Assay [7] is described as follows: small-molecule microarray binders of probe aShh, primary screen, biochemical, biotinylated probe, 635/667 nm fluorescence (AID 1114).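 Note: probe is biotin-labelled aShh protein from a stem cell growth factor screen; measures binding of labelled protein to compounds printed on the slide; score merges feature fluorescence at 667 nm with signal-to-noise.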 Particulars: higher = more signal.
A short description of assay [8]: small-molecule microarray binders of probe aNog, primary screen, biochemical, biotinylated probe, 635/667 nm fluorescence (AID 1115).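 Note: probe is biotinylated aNog protein used at 0.15 µg/mL for 1 h at 4 C; z-score combines 667 nm fluorescence of each spot with its signal to noise.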 To be noted: higher = more signal.
Assay [9] addresses Torsin-1A-interacting protein 1 (Homo sapiens) (UniProt Q5JTV8). Description: LAP1 binders from COS7 cell lysate, primary screen, small-molecule microarray, 635/667 nm fluorescence (AID 1116). Particulars: COS7-hLAP1 lysate binding, 635 nm fluorescence, higher = more signal.
The target in assay [10] is Alpha-bungarotoxin (Bungarus multicinctus) (UniProt P60615). Description: alpha-bungarotoxin binders on microarray, profiling panel, artefact control for SMM control protein annotation, biochemical, small-molecule microarray, Alexa647 label, 635/667 nm fluorescence (AID 1117). To be noted: alpha-BTX-A647 binding fluorescence, higher = more signal.
Sequence of Alpha-bungarotoxin (Bungarus multicinctus) (P60615 whole entry, looked up): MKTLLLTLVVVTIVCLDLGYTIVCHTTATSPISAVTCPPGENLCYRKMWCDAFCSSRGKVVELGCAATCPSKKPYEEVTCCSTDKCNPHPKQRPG

Sequence of Torsin-1A-interacting protein 1 (Homo sapiens) (Q5JTV8 whole entry, looked up): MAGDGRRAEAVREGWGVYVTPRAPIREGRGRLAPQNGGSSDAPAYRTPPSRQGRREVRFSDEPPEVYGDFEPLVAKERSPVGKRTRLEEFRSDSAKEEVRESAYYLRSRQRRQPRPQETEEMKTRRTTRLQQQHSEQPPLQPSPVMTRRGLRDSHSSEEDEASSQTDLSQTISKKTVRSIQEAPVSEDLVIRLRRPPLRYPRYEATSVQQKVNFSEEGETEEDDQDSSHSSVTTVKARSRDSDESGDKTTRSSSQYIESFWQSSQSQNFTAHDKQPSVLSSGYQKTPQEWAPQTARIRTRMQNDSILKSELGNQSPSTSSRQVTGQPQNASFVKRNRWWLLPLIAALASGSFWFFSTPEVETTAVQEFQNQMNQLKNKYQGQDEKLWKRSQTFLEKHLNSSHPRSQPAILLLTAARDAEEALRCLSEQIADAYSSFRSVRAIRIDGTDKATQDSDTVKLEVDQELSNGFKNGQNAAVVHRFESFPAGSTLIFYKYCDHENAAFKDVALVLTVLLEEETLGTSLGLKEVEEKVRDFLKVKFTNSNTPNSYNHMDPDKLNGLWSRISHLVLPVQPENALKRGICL

For the molecule `COc1cccc([C@H]2Oc3ccc(OC)cc3C(=NOC[C@@H](O)COCc3ccco3)[C@@H]2O)c1`, the composite z-score in assay [1] is -0.593; in assay [3], -0.159; in assay [4] it was -2.33; in assay [5] it was -2.08; in [6] it was -0.278; in assay [7], -0.372. For the same molecule, the composite z-score is -0.539 in [8], -0.889 in assay [9] and -0.799 in assay [10]. Further, the z-score in [2] is -1.04.
In the case of `CCOC(=O)[C@H](CC(C)C)NC(=O)CCC1CC(OC(=O)NCCc2ccc(F)cc2)CC2(CCCC(COC(=O)NCCOc3ccccc3)O2)O1` (stereo not given in full), the composite z-score is 1.36 in assay [1]; 1.16 in assay [3]; 1.02 in assay [4]; -0.129 in [5]; -0.15 in assay [6]; -0.13 in assay [7]. The composite z-score in assay [8] is -0.0965; in [9], 0.531; in assay [10], 0.947. This molecule also showed a z-score in assay [2] of -0.972.
On to `CC(C)CON=C1C[C@@H](O)[C@@H](O)[C@@H]2[C@@H]3C(=O)N(c4cccc(Oc5ccccc5)c4)C(=O)[C@@H]3CC[C@@H]12`, for which the composite z-score is 1.35 in assay [1]; 0.374 in assay [3]; 1.05 in assay [4]; -0.426 in assay [5]; 0.0215 in assay [6]; -0.221 in [7]. In addition, the composite z-score in assay [8] was -0.158; in assay [9], 1.06; in assay [10] it was 0.538. This molecule also registered a z-score in assay [2] of 0.251.
Regarding `CCO[C@H](c1cc(OC)cc([N+](=O)[O-])c1OC)[C@H](C)C=CCC(=O)OC`, the composite z-score was -0.679 in assay [1]; 0.46 in assay [3]; -0.432 in [4]; -1.36 in assay [5]; -0.248 in assay [6]; -0.214 in [7]. Moreover, the composite z-score is -0.0278 in [8], 0.11 in assay [9] and -0.0356 in assay [10]. Besides, in [2], the z-score amounted to 0.265.
On to `CC(C)(C)N1C(=O)[C@H]2[C@H]3[C@H](O)[C@H](O)CC(=NOCc4ccccc4)[C@H]3CC[C@H]2C1=O`, for which the composite z-score is -0.397 in assay [1]; -0.0786 in [3]; 0.157 in assay [4]; -0.272 in assay [5]; -0.0125 in [6]; -0.154 in [7]. The composite z-score in assay [8] came to 0.299; in assay [9] it was 0.185; in assay [10], 1.28. The z-score in [2] turned out to be 0.561.
For `CCCNC(=O)OC[C@H]1O[C@H](CCON=C(C)CCN2CCCc3nc(C)c(C)cc32)C=C[C@@H]1Oc1ccc(OC)cc1`, the composite z-score was 0.652 in [1]; 0.425 in [3]; 0.65 in assay [4]; 0.241 in assay [5]; -0.119 in assay [6]; 0.0952 in assay [7]. The composite z-score came out at 0.358 in assay [8], 0.186 in [9] and 0.782 in assay [10]. Moreover, the z-score in assay [2] was -2.36.
For the molecule `CCOC(=O)[C@H](Cc1ccccc1)NC(=O)CCC1CC(OC(=O)NCCc2ccc(F)cc2)CC2(CCCC(COC(=O)NCCc3ccccc3OC)O2)O1` (stereo not given in full), the composite z-score is 1.37 in [1]; 0.515 in [3]; 0.63 in [4]; -0.403 in [5]; -0.0236 in assay [6]; 0.0278 in assay [7]. Also, the values for the composite z-score in assay [8], in assay [9] and in assay [10] were -0.285, 0.705 and 0.473, respectively. For the same molecule, the z-score in [2] was -1.19.
With `CO[C@H]1COC(=O)CC=C[C@H](C)[C@@H](OC)COC(=O)[C@H](C)COC(=O)CC=C[C@@H]1C`, the composite z-score was -0.61 in [1]; 1.33 in [3]; -0.774 in [4]; -1.62 in assay [5]; -0.154 in assay [6]; -0.439 in [7]. Moreover, the composite z-score in assay [8] was -0.303; in assay [9], -0.396; in assay [10] it was -0.876. This molecule displayed a z-score in assay [2] of 0.507.
In the case of `CCC(=O)[C@@]1(O)C(=O)N2C(=C3C(=O)OCC[C@@H]31)N(Cc1ccccc1)C(C)=C(C(=O)OC)[C@H]2c1ccccc1`, the composite z-score in [1] is 0.403; in assay [3], 0.366; in assay [4] it was -0.368; in assay [5], -0.478; in assay [6], 0.0108; in [7], -0.221. In addition, the composite z-score was -0.369 in [8], 0.478 in assay [9] and -0.0321 in [10]. Moreover, the z-score in [2] turned out to be 0.0779.
On to `COc1ccc(O[C@H]2C=C[C@@H](c3ccccc3)O[C@@H]2CON=CC[C@@H]2C=C[C@H](OC(C)=O)[C@@H](COC(C)=O)O2)cc1`, for which the composite z-score in [1] is -0.332; in [3], 0.425; in assay [4], -0.169; in assay [5], -0.282; in [6] it was -0.145; in assay [7] it was -0.221. In addition, the results for the composite z-score in assay [8], in assay [9] and in assay [10] were -0.083, 0.28 and -0.0924, respectively. In assay [2], this molecule returned a z-score of -0.821.
Regarding `CCOC(=O)NN=C1C[C@@H](O)[C@@H](O)[C@@H]2[C@@H]3C(=O)N(c4cccc(Oc5ccccc5)c4)C(=O)[C@@H]3CC[C@H]12`, the composite z-score is 0.731 in assay [1]; 0.404 in assay [3]; 0.141 in assay [4]; -0.141 in [5]; -0.205 in [6]; -0.388 in [7]. In addition, the composite z-score in assay [8] was -0.304; in [9], 0.129; in assay [10], 0.675. Besides, the z-score in assay [2] came out at 0.011.
For the molecule `COC(=O)CC=C[C@@H](C)[C@@H](C=NO[C@@H]1O[C@H](COC(C)=O)[C@@H](OC(C)=O)[C@H](OC(C)=O)[C@H]1OC(C)=O)NS(=O)(=O)c1ccc(C)cc1`, the composite z-score in assay [1] was -0.296; in [3], 0.599; in assay [4] it was -0.881; in [5], -1.69; in [6] it was -0.124; in assay [7], -0.221. For the same molecule, the composite z-score in assay [8] was -0.158; in assay [9], -0.441; in assay [10] it was -1. In addition, the z-score in [2] was -0.594.
`COC(=O)C=CCCc1coc(C=CCNC(=O)OC)n1`: the composite z-score is 0.565 in [1]; 0.827 in assay [3]; -0.316 in assay [4]; -1.53 in assay [5]; -0.0346 in [6]; 0.275 in assay [7]. Besides, the values for the composite z-score in assay [8], in assay [9] and in assay [10] were -0.255, 0.192 and -0.264, respectively. In assay [2], this molecule registered a z-score of -0.632.
Turning to `O=C(NN=C1C[C@@H](O)[C@@H](O)[C@@H]2[C@@H]3C(=O)N(C4CCCCC4)C(=O)[C@@H]3CC[C@H]12)OCc1ccccc1`, the composite z-score in [1] was -0.342; in [3], 0.393; in assay [4], -0.202; in [5], 0.454; in assay [6], -0.0051; in assay [7], -0.542. The composite z-score came out at 0.0014 in [8], 0.26 in assay [9] and 0.273 in assay [10]. Also, the z-score in assay [2] is -2.03.
As for `COC(=O)CC=C[C@@H](C)[C@@H](C=NOCC[C@@H]1C=C[C@H](OC(C)=O)[C@@H](COC(C)=O)O1)OC`, the composite z-score was 0.107 in assay [1]; 0.589 in [3]; -1 in assay [4]; -1.78 in [5]; -0.0346 in [6]; 0.284 in assay [7]. Besides, the composite z-score in [8] was -0.205; in assay [9], 0.473; in [10], -0.484. This molecule also came in with a z-score in assay [2] of -0.488.
As for `CCOC(=O)[C@H](Cc1ccccc1)NC(=O)CCC1CC(OC(=O)NCc2ccc3c(c2)OCO3)CC2(CCCC(COC(=O)NCCC(C)C)O2)O1` (stereo not given in full), the composite z-score in assay [1] is 1.38; in assay [3] it was 0.619; in [4], 0.487; in assay [5] it was -0.252; in [6], 0.0704; in [7] it was 0.0639. Moreover, the composite z-score in assay [8] is -0.19; in assay [9], 0.0293; in assay [10] it was 0.434. For the same molecule, the z-score in assay [2] was -1.01.
For `CCOC(=O)[C@H](Cc1ccccc1)NC(=O)CCC1CC(OC(=O)NCCc2ccc(F)cc2)CC2(CCCC(COC(=O)NCCOC)O2)O1` (stereo not given in full), the composite z-score in assay [1] was 1.4; in [3] it was 0.529; in assay [4] it was 0.276; in assay [5] it was -0.109; in [6], -0.116; in assay [7] it was 0.131. For the same molecule, the figures for the composite z-score in [8], in [9] and in assay [10] were 0.0853, 0.979 and 0.574, respectively. For the same molecule, in assay [2], the z-score is 0.686.
